TRHR enhancer – qHTS for Small Molecule Agonists and Allosteric Enhancers of Human TRH Receptor: Primary Screen for Enhancers | enhancement, % at 2 µM | hit rate 0.66% among 360,000 | AID 493056, 2011 | TRHR cells, fluo-8 calcium fluorescence, EC20 TRH enhancement; in the data active = enhancement above about 30%
Target sequence (P34981 whole entry, looked up): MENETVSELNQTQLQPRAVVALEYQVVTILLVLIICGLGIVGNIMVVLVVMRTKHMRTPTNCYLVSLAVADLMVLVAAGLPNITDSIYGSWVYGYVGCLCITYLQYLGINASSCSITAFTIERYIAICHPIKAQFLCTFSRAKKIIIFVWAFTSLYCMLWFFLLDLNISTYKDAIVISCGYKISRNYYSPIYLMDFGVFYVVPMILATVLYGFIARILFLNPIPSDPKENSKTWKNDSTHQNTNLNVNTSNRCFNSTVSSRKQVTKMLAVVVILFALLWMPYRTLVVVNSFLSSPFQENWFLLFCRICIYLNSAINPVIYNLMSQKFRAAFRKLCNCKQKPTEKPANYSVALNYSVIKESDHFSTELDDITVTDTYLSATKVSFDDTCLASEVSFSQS
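TRHR-expressing cells loaded with fluo-8 calcium dye were read kinetically (ex 480/em 530) during compound addition, then stimulated with an EC20 of TRH (10 nM final). Enhancement of the Gq-mediated intracellular calcium response was scored.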
D1 antagonist – Antagonist of Human D 1 Dopamine Receptor: qHTS | D(1A) dopamine receptor (Homo sapiens), P21728 | AID 504652, 2011 | hit rate 3.2% among 360,000 | HEK293 TREx D1 cells, calcium flux, dopamine EC80; hits give low values | activity change, negative = inhibition, % at 10 µM; in the data active = activity change below about -30%
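Using tetracycline-induced force-coupled D1 Hek293 cells and a calcium dye, signals were followed for 180 s after compound, then for 180 s after EC80 dopamine, to detect inhibitors.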
D1 agonist – Allosteric Agonists of the Human D1 Dopamine Receptor: qHTS; D(1A) dopamine receptor (Homo sapiens), P21728; HEK293 T-REx D1 cells, calcium flux, agonist mode; activation, % at 2 µM; hit rate 1% among 360,000; AID 504660, 2011
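Inducible HEK293 T-REx D1 cells, force-coupled to calcium signalling, were plated at 4000 cells/well with tetracycline and held overnight at 30 C. After no-wash calcium dye loading, compound-evoked calcium rise over 180 s flagged agonists.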
TRHR agonist – qHTS for Small Molecule Agonists and Allosteric Enhancers of Human TRH Receptor: Primary Screen for Agonists; Thyrotropin-releasing hormone receptor (Homo sapiens), P34981; activation, % at 2 µM; TRHR cells, calcium flux fluo-8, FDSS agonist mode; hit rate 0.18% among 360,000
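Agonist-mode FDSS calcium read (Ex 480/Em 530, 1 s cycles) in 1536-well TRHR cells with fluo-8 dye, after 10-cycle baseline and 23 nL compound addition; TRH at EC20 (10 nM final) added afterwards for the enhancer phase.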
D1 PAM – Potentiators of Human D1 Dopamine Receptor: qHTS. D(1A) dopamine receptor (Homo sapiens), P21728. hit rate 0.036% among 360,000. potentiation, % at 10 µM. HEK293 TREx D1 cells, calcium flux, dopamine EC20 potentiation; in the data active = potentiation above about 30%
Of the large screens only hits and unclear results are named; the others gave an inactive call. Only some compounds are listed: those with a hit (about 4.7% of all), similar ones and a draw of the others. Rule as the data show it, unless noted: active = activation above about 30%; inactive = the rest.

CCS(=O)(=O)N1CCc2cc(C(=O)Nc3ccc(Br)cc3F)ccc21	none
Cc1ccc(C(C)C)c(OCCNCCc2ccccc2)c1	D1 agonist 58
CN1CCN(CCOC2Cc3ccccc3Sc3ccc(Cl)cc32)CC1 (stereo not given)	D1 antagonist -66
Cc1ccc(CNC(=O)CNC(=S)N(Cc2ccccc2)Cc2ccccc2F)cc1	D1 antagonist -30.4
CC(=O)n1nc(-c2ccccc2)nc1NCc1ccc(N(C)C)cc1	TRHR enhancer 39
Nc1c(C(=O)Nc2ccc(OC(F)(F)F)cc2)nnn1Cc1ccccc1	none
CS(=O)(=O)N(CC(=O)N1CCN(c2ccc(F)cc2)CC1)c1ccc(F)c(Cl)c1	TRHR enhancer 39 (no result: D1 antagonist)
CCCCNC(=O)CSC1=Nc2ccccc2C2=NC(CCC(=O)NCc3ccccc3OC)C(=O)N12 (stereo not given)	none
CCCOc1ccc(C(=O)CCC(=O)OCC(=O)Nc2ccc(Oc3ccccc3)cc2)cc1	none
Cc1n[nH]c(=S)n1/N=C/c1ccc(OCc2ccc(Cl)cc2)cc1	D1 antagonist -34
CN(C)c1ccc2c(c1)OC(N)=C(C#N)C2c1cccc(F)c1 (stereo not given)	D1 agonist 75
N#Cc1nc(NCC(F)F)c2ncn(-c3cccc(Cl)c3)c2n1	D1 antagonist -49.3
CN(CC(=O)Nc1c(Cl)cccc1Cl)C(=O)c1ccc2nc[nH]c2c1	none
CC1(C)CC(=O)C2=C(C1)NC(=O)CC2c1cc(F)ccc1F (stereo not given)	none
CCOC(=O)C1(Cc2ccc(OC)cc2)CCN(C(=O)c2cc(C)on2)CC1	D1 antagonist -33
Cc1ccn2c(=O)cc(COc3ccc(NC(=O)c4ccccc4F)cc3)nc2c1	none
COC(=O)c1cc(S(=O)(=O)NCc2ccccc2OC)cn1C	D1 antagonist -48
N#Cc1ccc(C(=O)NCC(=O)OC(C(=O)Nc2cc(C(F)(F)F)ccc2Cl)c2ccccc2)cc1 (stereo not given)	none
COc1ccc2c(c1)CC(NC(=O)Nc1ccc(NC(C)=O)cc1)CO2 (stereo not given)	none
Cc1ccc(N2C(=O)CC(NNC(=O)Cc3ccc(F)cc3)C2=O)cc1Cl (stereo not given)	none
CC1CCN(CCOc2ccccc2-c2ccccc2)CC1	none
Cc1ccc(CNC(=O)c2sc3nc(-c4ccccc4)cn3c2C)cc1	none
CCOC(=O)c1nnn2c1nc(N1CCCCC1)c1ccccc12	D1 antagonist -42
COc1ccccc1-c1c(C)nn2c(-c3ccccc3)cc(-c3ccccc3)nc12	none
O=C(NC(CC(=O)N1CCCC(C(F)(F)F)C1)c1ccccc1)c1ccccc1Cl (stereo not given)	TRHR enhancer 33
COc1ccccc1NC(=O)CSc1nc2ccccc2cc1Cc1ccccc1	D1 antagonist -32.8
COc1cc(CN(C(=O)c2ccco2)C2CCS(=O)(=O)C2)cc(OC)c1OC (stereo not given)	none
